Experimental data from PubChem BioAssay (NCATS).
Results filed as inconclusive are left out. Activity calls are given as the source filed them. The call rests on the fitted dose curve; in most records, active means well fitted cell-killing curve with a large enough effect; inconclusive means small, poorly fitted or top-dose-only effect, or effect the other way; inactive means flat fitted curve, though single readings scatter.

Assays:
Assay in all cases: Primary qHTS to identify gynecologic anti-cancer compounds using libraries of approved drugs and bioactive compounds (AID 1345084); further: nearly all actives have a fitted effect of over 55% in size
C33A = details: Gynecologic cancer cell panel viability, ATPlite luminescence, 48 h; series mostly up to 57.5 µM
Summary of the method: (§1)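 In this quantitative HTS, cell killing is estimated from loss of ATP-dependent luciferase light. Cells see five compound concentrations over a 48 h exposure.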

CAOV3 = details: Gynecologic cancer cell panel viability, ATPlite luminescence, 48 h; series mostly up to 57.5 µM
Summary of the method: as §1

CASKI = details: Gynecologic cancer cell panel viability, ATPlite luminescence, 48 h; series mostly up to 57.5 µM
Summary of the method: as §1

Es-2 = details: Gynecologic cancer cell panel viability, ATPlite luminescence, 48 h; series mostly up to 57.5 µM
Summary of the method: as §1

HeLa = details: Gynecologic cancer cell panel viability, ATPlite luminescence, 48 h; series mostly up to 57.5 µM
Summary of the method: as §1

Hek293T = details: Gynecologic cancer cell panel viability, ATPlite luminescence, 48 h, control line for the selectivity index; series mostly up to 57.5 µM
Summary of the method: as §1

JEG-3 = details: Gynecologic cancer cell panel viability, ATPlite luminescence, 48 h; series mostly up to 57.5 µM
Summary of the method: as §1

OV90 = details: Gynecologic cancer cell panel viability, ATPlite luminescence, 48 h; series mostly up to 57.5 µM
Summary of the method: as §1

PA-1 = details: Gynecologic cancer cell panel viability, ATPlite luminescence, 48 h; series mostly up to 57.5 µM
Summary of the method: as §1

SKOV3 = details: Gynecologic cancer cell panel viability, ATPlite luminescence, 48 h; series mostly up to 57.5 µM
Summary of the method: as §1

Tov-21-G = details: Gynecologic cancer cell panel viability, ATPlite luminescence, 48 h; series mostly up to 57.5 µM
Summary of the method: as §1

Tov112D = details: Gynecologic cancer cell panel viability, ATPlite luminescence, 48 h; series mostly up to 57.5 µM
Summary of the method: as §1
On the % scale 0 is the no-effect control and ±100 the full control effect.

CC1(C)CC[C@]2(C(=O)O[C@@H]3O[C@H](CO)[C@@H](O)[C@H](O)[C@H]3O)CC[C@]3(C)C(=CCC4[C@@]5(C)C[C@@H](O)[C@H](O)C(C)(C)C5[C@H](O)C[C@]43C)[C@@H]2[C@@H]1O (stereo partly drawn)
inactive: Potency (C33A) | Potency (CAOV3) | Potency (CASKI) | Potency (Es-2) | Potency (HeLa) | Potency (Hek293T) | Potency (JEG-3) | Potency (OV90) | Potency (PA-1) | Potency (SKOV3) | Potency (Tov-21-G) | Potency (Tov112D)

CC(C)CCC1(O)C(=O)C(C)(C)C(O[C@@H]2O[C@H](CO)[C@@H](O)[C@H](O)[C@H]2O)C(C)(C)C1O (stereo partly drawn)
inactive: Potency (C33A) | Potency (CAOV3) | Potency (CASKI) | Potency (Es-2) | Potency (HeLa) | Potency (Hek293T) | Potency (JEG-3) | Potency (OV90) | Potency (PA-1) | Potency (SKOV3) | Potency (Tov-21-G) | Potency (Tov112D)

NC1CCCCN(c2c(F)cc3c(=O)c(C(=O)O)cn(C4CC4)c3c2Cl)C1 (stereo not drawn)
inactive: Potency (C33A) | Potency (CAOV3) | Potency (CASKI) | Potency (Es-2) | Potency (HeLa) | Potency (Hek293T) | Potency (JEG-3) | Potency (OV90) | Potency (PA-1) | Potency (SKOV3) | Potency (Tov-21-G) | Potency (Tov112D)

COc1cc(O)c2c(c1)C1=CC(O)C(O)CC1(C)OC2=O (stereo not drawn)
inactive: Potency (C33A) | Potency (CAOV3) | Potency (CASKI) | Potency (Es-2) | Potency (HeLa) | Potency (Hek293T) | Potency (JEG-3) | Potency (OV90) | Potency (PA-1) | Potency (SKOV3) | Potency (Tov-21-G) | Potency (Tov112D)

CC1=CC(=O)[C@H]2C(C)(C)CCC[C@]2(C)[C@@]1(O)CO
inactive: Potency (C33A) | Potency (CAOV3) | Potency (CASKI) | Potency (Es-2) | Potency (HeLa) | Potency (Hek293T) | Potency (JEG-3) | Potency (OV90) | Potency (PA-1) | Potency (SKOV3) | Potency (Tov-21-G) | Potency (Tov112D)

C=CC(C)(C)C12C=C(OC)C(=O)N3C(C(C)C)C(=O)NC31N(OC)c1ccccc12 (stereo not drawn)
inactive: Potency (C33A) | Potency (CAOV3) | Potency (CASKI) | Potency (Es-2) | Potency (HeLa) | Potency (Hek293T) | Potency (JEG-3) | Potency (OV90) | Potency (PA-1) | Potency (SKOV3) | Potency (Tov-21-G) | Potency (Tov112D)

CCOc1ccc2nc(SCCN3CCOCC3)[nH]c2c1
inactive: Potency (C33A) | Potency (CAOV3) | Potency (CASKI) | Potency (Es-2) | Potency (HeLa) | Potency (Hek293T) | Potency (JEG-3) | Potency (OV90) | Potency (PA-1) | Potency (SKOV3) | Potency (Tov-21-G) | Potency (Tov112D)

C[C@@H]1O[C@@H](O[C@H]2[C@H](O)[C@@H](O[C@@H]3O[C@H](CO)[C@@H](O)[C@H](O[C@@H]4O[C@H](CO)[C@@H](O)[C@H](O)[C@H]4O)[C@H]3O)[C@H](O[C@H]3CC[C@@]4(C)C(=CC[C@@H]5C4CC[C@@]4(C)C5C[C@@H]5OC6(CC[C@@](C)(CO[C@@H]7O[C@H](CO)[C@@H](O)[C@H](O)[C@H]7O)O6)[C@@H](C)[C@@H]54)C3)O[C@@H]2CO)[C@H](O)[C@H](O)[C@H]1O (stereo partly drawn)
inactive: activity change, negative = cytotoxicity (C33A) 0.269% [at 6.55 µM] | activity change, negative = cytotoxicity (CAOV3) -0.0617% [at 6.55 µM] | activity change, negative = cytotoxicity (CASKI) -1.1% [at 6.55 µM] | activity change, negative = cytotoxicity (Es-2) -0.893% [at 6.55 µM] | activity change, negative = cytotoxicity (HeLa) -3.62% [at 6.55 µM] | activity change, negative = cytotoxicity (Hek293T) 9.02% [at 6.55 µM] | activity change, negative = cytotoxicity (JEG-3) -5.56% [at 6.55 µM] | activity change, negative = cytotoxicity (OV90) 1.28% [at 6.55 µM] | activity change, negative = cytotoxicity (PA-1) -4.89% [at 6.55 µM] | activity change, negative = cytotoxicity (SKOV3) 5.85% [at 6.55 µM] | activity change, negative = cytotoxicity (Tov-21-G) -2.15% [at 6.55 µM] | activity change, negative = cytotoxicity (Tov112D) -2.67% [at 6.55 µM]

CC1COC2(OC3CC4C5CC(O[C@@H]6O[C@H](C)[C@@H](O[C@@H]7O[C@@H](C)[C@H](O)[C@@H](O)[C@H]7O)[C@H](O)[C@H]6O)C6CC(O)CCC6(C)C5CCC4(C)C3C2C)C(O)C1 (stereo partly drawn)
inactive: Potency (C33A) | Potency (CAOV3) | Potency (CASKI) | Potency (Es-2) | Potency (HeLa) | Potency (Hek293T) | Potency (JEG-3) | Potency (OV90) | Potency (PA-1) | Potency (SKOV3) | Potency (Tov-21-G) | Potency (Tov112D)

CC(=O)OC[C@@]12C(=O)C[C@@H](C)[C@]3(C[C@@H](c4ccoc4)O[C@H]3OC(C)=O)[C@H]1CCC[C@]21CO1
inactive: Potency (C33A) | Potency (CAOV3) | Potency (CASKI) | Potency (Es-2) | Potency (HeLa) | Potency (Hek293T) | Potency (JEG-3) | Potency (OV90) | Potency (PA-1) | Potency (SKOV3) | Potency (Tov-21-G) | Potency (Tov112D)

CC(=O)O[C@@H]1c2c(C)coc2C(=O)[C@@]23O[C@@H]2CC[C@H](C)[C@@]13C
inactive: Potency (C33A) | Potency (CAOV3) | Potency (CASKI) | Potency (Es-2) | Potency (HeLa) | Potency (Hek293T) | Potency (JEG-3) | Potency (OV90) | Potency (PA-1) | Potency (SKOV3) | Potency (Tov-21-G) | Potency (Tov112D)

CC(C)=CCC/C(C)=C/CCC1(C)Oc2c(c(O)cc3c2CN(C(CCC(=O)O)C(=O)O)C3=O)CC1O (stereo not drawn)
inactive: Potency (C33A) | Potency (CAOV3) | Potency (CASKI) | Potency (Es-2) | Potency (HeLa) | Potency (Hek293T) | Potency (JEG-3) | Potency (OV90) | Potency (PA-1) | Potency (SKOV3) | Potency (Tov-21-G) | Potency (Tov112D)

CC1=CC(=O)CC(C)(CO)C1(O)/C=C/C(C)O[C@@H]1O[C@H](CO)[C@@H](O)[C@H](O)[C@H]1O (stereo partly drawn)
inactive: Potency (C33A) | Potency (CAOV3) | Potency (CASKI) | Potency (Es-2) | Potency (HeLa) | Potency (Hek293T) | Potency (JEG-3) | Potency (OV90) | Potency (PA-1) | Potency (SKOV3) | Potency (Tov-21-G) | Potency (Tov112D)

CC(=O)C1=CCC2C3CCC4CC(O[C@@H]5O[C@H](CO)[C@@H](O[C@@H]6O[C@@H](C)[C@H](O)[C@@H](O)[C@H]6O)[C@H](O)[C@H]5O[C@@H]5O[C@H](CO)[C@@H](O)[C@H](O)[C@H]5O)CCC4(C)C3CCC12C (stereo partly drawn)
inactive: Potency (C33A) | Potency (CAOV3) | Potency (CASKI) | Potency (Es-2) | Potency (HeLa) | Potency (Hek293T) | Potency (JEG-3) | Potency (OV90) | Potency (PA-1) | Potency (SKOV3) | Potency (Tov-21-G) | Potency (Tov112D)
